# Assay results reported in paper PMC7862700, “An all-to-all approach to the identification of sequence-specific readers for epigenetic DNA modifications on cytosine”.
# Assays:
# Assay in all cases: DAPPL (digital affinity profiling via proximity ligation, sequencing); 10 mM Tris-HCl pH 7.5, 50 mM NaCl, 1 mM DTT, 4% glycerol, room temperature, 30 min; GST-TFs on glutathione beads, 16-mer random dsDNA library, 0.1% formaldehyde crosslink after washing; high values mean tight binding
# FEV = molecular target: T1, FEV (Homo sapiens, UniProt Q99581 1-238); settings: protein: recombinant; tags: N-terminal GST; dsDNA, one strand shown
# T1 sequence: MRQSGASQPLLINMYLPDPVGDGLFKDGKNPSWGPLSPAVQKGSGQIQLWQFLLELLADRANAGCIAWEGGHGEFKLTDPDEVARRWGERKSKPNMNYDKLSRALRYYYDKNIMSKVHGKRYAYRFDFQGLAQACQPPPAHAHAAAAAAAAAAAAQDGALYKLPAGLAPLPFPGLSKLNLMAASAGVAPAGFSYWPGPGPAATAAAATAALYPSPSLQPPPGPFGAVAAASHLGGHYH
# Method in brief: (§1)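 Each value of binding signal is a hexamer's read frequency for a factor divided by the same hexamer's frequency in the tag-only sample. Barcoded, bead-captured GST fusions of human transcription factors made in yeast were pooled with that sample and incubated with 200 nmole of a random double-stranded 16-mer DNA library in Tris/NaCl/DTT/glycerol buffer at room temperature for 30 min. Washing, 0.1% formaldehyde crosslinking, proximity ligation, PCR and Illumina NextSeq500 sequencing followed.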
# ETV5 = ETV5 (Homo sapiens, UniProt P41161 1-510); settings: protein: recombinant; tags: N-terminal GST; dsDNA, one strand shown
# Method in brief: as §1
# HSF1 = HSF1 (Homo sapiens, UniProt Q00613 1-529); settings: protein: recombinant; tags: N-terminal GST; chain copies: 3; dsDNA, one strand shown
# Method in brief: as §1
# SPIC = molecular target: T2, SPIC (Homo sapiens, UniProt Q8N5J4 1-248); settings: protein: recombinant; tags: N-terminal GST; dsDNA, one strand shown
# T2 sequence: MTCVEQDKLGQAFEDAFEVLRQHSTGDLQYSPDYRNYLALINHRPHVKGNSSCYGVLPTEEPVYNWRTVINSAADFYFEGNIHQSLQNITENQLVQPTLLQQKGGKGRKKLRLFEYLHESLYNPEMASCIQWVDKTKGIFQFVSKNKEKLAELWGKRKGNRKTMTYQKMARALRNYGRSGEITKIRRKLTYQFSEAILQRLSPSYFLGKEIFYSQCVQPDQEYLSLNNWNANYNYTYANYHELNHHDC
# Method in brief: as §1
# ELF4 = ELF4 (Homo sapiens, UniProt Q99607 1-663); settings: protein: recombinant; tags: N-terminal GST; dsDNA, one strand shown
# Method in brief: as §1
# ELK4 = molecular target: T3, ELK4 (Homo sapiens, UniProt P28324-2 1-405); settings: protein: recombinant; tags: N-terminal GST; dsDNA, one strand shown
# T3 sequence: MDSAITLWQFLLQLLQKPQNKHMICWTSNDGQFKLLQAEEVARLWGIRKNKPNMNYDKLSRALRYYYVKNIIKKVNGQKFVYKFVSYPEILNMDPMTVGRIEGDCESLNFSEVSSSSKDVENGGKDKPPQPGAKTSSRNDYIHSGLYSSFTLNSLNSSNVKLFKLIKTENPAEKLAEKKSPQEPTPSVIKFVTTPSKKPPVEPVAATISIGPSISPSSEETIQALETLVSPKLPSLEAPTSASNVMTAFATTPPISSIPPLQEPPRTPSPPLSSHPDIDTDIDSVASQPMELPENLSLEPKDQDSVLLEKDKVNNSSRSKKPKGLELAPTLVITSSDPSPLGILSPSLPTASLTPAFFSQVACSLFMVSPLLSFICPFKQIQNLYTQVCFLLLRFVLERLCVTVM
# Method in brief: as §1
# ETV2 = molecular target: T4, ETV2 (Homo sapiens, UniProt O00321 1-342); settings: protein: recombinant; tags: N-terminal GST; dsDNA, one strand shown
# T4 sequence: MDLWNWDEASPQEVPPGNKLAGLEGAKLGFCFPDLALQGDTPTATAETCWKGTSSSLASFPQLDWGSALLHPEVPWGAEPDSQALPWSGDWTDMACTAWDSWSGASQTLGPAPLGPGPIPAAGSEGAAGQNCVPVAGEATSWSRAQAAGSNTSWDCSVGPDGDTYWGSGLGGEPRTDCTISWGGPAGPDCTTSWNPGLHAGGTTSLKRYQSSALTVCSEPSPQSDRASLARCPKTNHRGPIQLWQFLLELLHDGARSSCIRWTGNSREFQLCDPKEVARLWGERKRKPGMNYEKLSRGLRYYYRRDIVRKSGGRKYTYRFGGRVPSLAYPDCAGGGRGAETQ
# Method in brief: as §1
# ELF3 = molecular target: T5, ELF3 (Homo sapiens, UniProt P78545 1-371); settings: protein: recombinant; tags: N-terminal GST; dsDNA, one strand shown
# T5 sequence: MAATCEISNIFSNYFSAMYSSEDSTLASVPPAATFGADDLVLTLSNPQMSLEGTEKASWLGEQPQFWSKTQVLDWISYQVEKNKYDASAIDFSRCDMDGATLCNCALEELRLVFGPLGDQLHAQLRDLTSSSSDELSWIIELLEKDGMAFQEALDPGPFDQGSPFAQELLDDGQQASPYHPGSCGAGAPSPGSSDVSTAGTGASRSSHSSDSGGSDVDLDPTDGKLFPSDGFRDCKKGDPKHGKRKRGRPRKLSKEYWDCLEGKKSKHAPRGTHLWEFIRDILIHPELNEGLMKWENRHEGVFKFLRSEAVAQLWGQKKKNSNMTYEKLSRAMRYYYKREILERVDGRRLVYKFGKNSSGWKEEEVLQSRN
# Method in brief: as §1
# CRX = CRX (Homo sapiens, UniProt O43186 1-299); settings: protein: recombinant; tags: N-terminal GST; dsDNA, one strand shown
# Method in brief: as §1
# ETV1 = ETV1 (Homo sapiens, UniProt P50549 1-477); settings: protein: recombinant; tags: N-terminal GST; dsDNA, one strand shown
# Method in brief: as §1
# ERF = molecular target: T6, ERF (Homo sapiens, UniProt P50548 1-548); settings: protein: recombinant; tags: N-terminal GST; dsDNA, one strand shown
# T6 sequence: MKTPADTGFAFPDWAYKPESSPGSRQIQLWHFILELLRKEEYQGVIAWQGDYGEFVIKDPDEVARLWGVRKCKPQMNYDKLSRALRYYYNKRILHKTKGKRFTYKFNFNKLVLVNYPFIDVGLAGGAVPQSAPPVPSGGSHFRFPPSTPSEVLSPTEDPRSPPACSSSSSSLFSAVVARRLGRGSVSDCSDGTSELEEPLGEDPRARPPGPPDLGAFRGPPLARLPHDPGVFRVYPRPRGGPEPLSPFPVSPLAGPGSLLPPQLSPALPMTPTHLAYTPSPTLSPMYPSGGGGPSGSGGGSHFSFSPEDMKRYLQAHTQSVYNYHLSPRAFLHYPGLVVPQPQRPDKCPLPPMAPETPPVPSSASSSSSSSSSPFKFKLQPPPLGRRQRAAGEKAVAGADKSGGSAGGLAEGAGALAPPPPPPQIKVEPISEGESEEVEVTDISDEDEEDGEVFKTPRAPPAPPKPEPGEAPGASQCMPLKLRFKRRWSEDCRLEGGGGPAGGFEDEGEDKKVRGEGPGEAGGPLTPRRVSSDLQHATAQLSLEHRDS
# Method in brief: as §1
# ETV3L = molecular target: T7, ETV3L (Homo sapiens, UniProt Q6ZN32 1-361); settings: protein: recombinant; tags: N-terminal GST; dsDNA, one strand shown
# T7 sequence: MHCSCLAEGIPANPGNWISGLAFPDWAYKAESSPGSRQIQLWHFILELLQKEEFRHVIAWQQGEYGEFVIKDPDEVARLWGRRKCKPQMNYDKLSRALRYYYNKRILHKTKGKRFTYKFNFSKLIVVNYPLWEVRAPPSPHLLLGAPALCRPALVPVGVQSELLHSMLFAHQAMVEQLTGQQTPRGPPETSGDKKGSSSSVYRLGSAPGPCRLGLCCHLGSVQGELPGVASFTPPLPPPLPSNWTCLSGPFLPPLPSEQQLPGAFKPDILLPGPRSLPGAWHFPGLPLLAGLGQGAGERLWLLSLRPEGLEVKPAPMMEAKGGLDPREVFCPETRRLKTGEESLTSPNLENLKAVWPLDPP
# Method in brief: as §1
# ETS2 = molecular target: T8, ETS2 (Homo sapiens, UniProt P15036 1-469); settings: protein: recombinant; tags: N-terminal GST; dsDNA, one strand shown
# T8 sequence: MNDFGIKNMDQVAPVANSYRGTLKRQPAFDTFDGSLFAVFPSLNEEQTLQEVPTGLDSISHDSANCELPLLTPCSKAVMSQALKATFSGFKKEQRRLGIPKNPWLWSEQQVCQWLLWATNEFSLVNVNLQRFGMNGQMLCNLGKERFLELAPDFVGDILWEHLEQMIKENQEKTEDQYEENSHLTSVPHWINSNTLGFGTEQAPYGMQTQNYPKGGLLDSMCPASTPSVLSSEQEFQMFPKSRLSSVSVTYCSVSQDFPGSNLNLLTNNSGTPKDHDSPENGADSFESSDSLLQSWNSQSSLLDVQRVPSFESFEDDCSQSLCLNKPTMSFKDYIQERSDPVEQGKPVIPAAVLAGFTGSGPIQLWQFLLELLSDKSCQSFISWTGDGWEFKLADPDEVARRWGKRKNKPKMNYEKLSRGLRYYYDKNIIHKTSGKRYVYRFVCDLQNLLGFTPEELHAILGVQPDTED
# Method in brief: as §1
# SPDEF = molecular target: T9, SPDEF (Homo sapiens, UniProt O95238 1-335); settings: protein: recombinant; tags: N-terminal GST; dsDNA, one strand shown
# T9 sequence: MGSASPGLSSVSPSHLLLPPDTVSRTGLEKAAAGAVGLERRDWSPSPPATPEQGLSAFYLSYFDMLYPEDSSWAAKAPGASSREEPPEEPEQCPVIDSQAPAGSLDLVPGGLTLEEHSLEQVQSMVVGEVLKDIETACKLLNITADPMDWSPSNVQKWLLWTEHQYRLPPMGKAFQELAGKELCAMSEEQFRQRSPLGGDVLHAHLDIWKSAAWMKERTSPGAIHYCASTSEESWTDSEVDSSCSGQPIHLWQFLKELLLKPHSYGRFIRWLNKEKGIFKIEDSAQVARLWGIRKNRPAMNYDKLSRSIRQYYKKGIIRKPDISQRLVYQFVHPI
# Method in brief: as §1
# ETV7 = molecular target: T10, ETV7 (Homo sapiens, UniProt Q9Y603 1-341); settings: protein: recombinant; tags: N-terminal GST; dsDNA, one strand shown
# T10 sequence: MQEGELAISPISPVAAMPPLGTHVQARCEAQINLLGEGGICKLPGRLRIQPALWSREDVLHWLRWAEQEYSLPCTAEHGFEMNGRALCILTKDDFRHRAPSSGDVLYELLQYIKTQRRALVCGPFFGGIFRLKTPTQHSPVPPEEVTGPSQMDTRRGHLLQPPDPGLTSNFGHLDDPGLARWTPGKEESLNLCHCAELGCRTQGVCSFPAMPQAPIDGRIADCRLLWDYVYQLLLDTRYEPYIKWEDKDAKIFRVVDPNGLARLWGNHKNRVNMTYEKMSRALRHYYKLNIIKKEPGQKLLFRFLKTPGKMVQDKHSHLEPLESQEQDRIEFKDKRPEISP
# Method in brief: as §1
# ELF5 = molecular target: T11, ELF5 (Homo sapiens, UniProt Q9UKW6-2 1-255); settings: protein: recombinant; tags: N-terminal GST; dsDNA, one strand shown
# T11 sequence: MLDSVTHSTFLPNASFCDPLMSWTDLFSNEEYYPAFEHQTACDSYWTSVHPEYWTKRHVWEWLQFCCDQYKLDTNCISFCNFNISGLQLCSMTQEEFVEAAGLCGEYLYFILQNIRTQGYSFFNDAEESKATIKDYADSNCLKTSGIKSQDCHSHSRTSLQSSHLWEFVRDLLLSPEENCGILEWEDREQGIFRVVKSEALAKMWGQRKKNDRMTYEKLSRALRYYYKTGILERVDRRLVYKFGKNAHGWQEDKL
# Method in brief: as §1
# ETV3 = molecular target: T12, ETV3 (Homo sapiens, UniProt P41162-2 1-143); settings: protein: recombinant; tags: N-terminal GST; dsDNA, one strand shown
# T12 sequence: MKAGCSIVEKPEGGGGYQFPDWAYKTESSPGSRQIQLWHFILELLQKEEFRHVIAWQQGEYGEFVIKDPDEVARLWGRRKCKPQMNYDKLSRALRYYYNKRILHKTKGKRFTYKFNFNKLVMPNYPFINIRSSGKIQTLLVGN
# Method in brief: as §1
# ETV6 = ETV6 (Homo sapiens, UniProt P41212 1-452); settings: protein: recombinant; tags: N-terminal GST; dsDNA, one strand shown
# Method in brief: as §1
# Sequence of CRX (O43186 whole entry): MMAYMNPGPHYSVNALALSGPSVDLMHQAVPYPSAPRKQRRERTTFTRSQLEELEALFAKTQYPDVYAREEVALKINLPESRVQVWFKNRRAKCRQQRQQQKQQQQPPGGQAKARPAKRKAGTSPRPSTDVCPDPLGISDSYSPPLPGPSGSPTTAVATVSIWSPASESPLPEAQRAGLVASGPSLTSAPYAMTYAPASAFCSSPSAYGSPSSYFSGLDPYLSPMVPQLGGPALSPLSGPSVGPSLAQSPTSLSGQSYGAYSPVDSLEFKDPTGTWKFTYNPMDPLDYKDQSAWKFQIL
# Sequence of ETV5 (P41161 whole entry): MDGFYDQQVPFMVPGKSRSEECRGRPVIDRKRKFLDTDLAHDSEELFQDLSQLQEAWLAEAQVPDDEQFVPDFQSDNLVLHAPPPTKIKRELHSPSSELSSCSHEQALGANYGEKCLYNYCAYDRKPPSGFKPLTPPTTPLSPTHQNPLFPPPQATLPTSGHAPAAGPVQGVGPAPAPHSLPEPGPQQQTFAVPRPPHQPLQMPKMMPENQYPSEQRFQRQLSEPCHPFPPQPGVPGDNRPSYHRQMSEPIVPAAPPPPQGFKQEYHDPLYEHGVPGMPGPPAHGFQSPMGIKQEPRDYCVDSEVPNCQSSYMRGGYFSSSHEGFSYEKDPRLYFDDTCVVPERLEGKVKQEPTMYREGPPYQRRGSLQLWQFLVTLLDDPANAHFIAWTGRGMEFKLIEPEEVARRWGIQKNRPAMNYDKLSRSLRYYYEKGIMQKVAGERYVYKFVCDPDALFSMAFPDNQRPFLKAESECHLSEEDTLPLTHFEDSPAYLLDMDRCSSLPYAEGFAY
# Sequence of ELF4 (Q99607 whole entry): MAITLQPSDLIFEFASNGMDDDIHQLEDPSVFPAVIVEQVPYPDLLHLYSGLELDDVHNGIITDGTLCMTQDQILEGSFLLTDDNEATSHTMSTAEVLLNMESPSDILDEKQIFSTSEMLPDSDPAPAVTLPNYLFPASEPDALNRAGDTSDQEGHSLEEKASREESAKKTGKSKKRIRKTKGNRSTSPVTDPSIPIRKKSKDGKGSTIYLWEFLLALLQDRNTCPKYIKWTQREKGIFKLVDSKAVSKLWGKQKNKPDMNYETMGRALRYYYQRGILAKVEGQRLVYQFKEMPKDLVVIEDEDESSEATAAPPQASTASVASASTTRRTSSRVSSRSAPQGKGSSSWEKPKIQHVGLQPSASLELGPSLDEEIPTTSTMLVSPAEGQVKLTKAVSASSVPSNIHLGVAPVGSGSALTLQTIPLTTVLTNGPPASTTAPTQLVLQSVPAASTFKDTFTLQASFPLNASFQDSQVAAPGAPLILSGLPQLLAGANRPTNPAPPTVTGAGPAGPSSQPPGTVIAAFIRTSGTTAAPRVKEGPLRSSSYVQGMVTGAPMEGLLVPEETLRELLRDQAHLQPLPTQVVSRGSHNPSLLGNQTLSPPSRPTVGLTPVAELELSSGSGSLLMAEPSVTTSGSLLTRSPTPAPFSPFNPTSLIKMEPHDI
# Sequence of ETV1 (P50549 whole entry): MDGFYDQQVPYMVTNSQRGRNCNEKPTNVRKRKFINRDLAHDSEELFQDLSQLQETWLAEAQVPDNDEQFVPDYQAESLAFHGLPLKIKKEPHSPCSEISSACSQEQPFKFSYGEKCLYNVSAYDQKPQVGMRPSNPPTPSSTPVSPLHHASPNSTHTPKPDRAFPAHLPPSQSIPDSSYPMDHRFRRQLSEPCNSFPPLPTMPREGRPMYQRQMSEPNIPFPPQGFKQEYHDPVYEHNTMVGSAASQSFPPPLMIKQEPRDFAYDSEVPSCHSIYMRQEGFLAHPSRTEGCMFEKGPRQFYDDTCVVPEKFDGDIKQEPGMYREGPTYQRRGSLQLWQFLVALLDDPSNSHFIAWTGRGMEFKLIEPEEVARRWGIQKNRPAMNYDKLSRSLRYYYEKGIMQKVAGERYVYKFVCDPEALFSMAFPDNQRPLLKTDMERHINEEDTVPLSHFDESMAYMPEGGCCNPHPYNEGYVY
# Sequence of ETV6 (P41212 whole entry): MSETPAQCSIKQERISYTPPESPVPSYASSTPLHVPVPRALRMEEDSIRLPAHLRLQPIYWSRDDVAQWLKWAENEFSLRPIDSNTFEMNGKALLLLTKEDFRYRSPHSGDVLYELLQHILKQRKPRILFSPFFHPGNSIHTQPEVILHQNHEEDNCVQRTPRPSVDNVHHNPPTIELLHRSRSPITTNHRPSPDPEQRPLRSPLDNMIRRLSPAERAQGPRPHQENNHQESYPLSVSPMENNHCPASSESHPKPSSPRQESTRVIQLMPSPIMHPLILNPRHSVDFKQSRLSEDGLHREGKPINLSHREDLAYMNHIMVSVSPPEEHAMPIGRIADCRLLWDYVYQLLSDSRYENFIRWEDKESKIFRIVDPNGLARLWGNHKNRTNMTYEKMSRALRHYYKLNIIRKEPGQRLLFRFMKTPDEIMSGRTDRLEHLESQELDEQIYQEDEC
# Sequence of HSF1 (Q00613 whole entry): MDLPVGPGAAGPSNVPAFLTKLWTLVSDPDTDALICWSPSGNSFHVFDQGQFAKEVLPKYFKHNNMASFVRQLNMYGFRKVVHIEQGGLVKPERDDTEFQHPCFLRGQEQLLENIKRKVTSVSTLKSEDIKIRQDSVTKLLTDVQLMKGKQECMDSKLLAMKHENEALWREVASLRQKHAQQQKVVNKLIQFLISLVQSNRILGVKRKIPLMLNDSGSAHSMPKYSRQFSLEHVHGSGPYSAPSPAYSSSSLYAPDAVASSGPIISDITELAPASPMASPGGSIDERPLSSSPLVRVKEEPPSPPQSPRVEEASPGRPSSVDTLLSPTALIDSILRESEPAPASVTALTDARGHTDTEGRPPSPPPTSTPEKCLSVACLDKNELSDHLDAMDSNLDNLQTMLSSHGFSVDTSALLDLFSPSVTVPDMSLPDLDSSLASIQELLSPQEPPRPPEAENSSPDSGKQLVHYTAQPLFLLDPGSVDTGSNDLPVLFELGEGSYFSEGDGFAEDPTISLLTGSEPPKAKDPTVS
sequence,measurement,setting,value
CTCTTG,binding signal,FEV,"1.34 fold enrichment (6-mer frequency, TF over GST control)"
same,binding signal,ETV5,"1.41 fold enrichment (6-mer frequency, TF over GST control)"
same,binding signal,HSF1,"1.24 fold enrichment (6-mer frequency, TF over GST control)"
same,binding signal,SPIC,"1.35 fold enrichment (6-mer frequency, TF over GST control)"
same,binding signal,ELF4,"1.42 fold enrichment (6-mer frequency, TF over GST control)"
same,binding signal,ELK4,"1.52 fold enrichment (6-mer frequency, TF over GST control)"
same,binding signal,ETV2,"1.36 fold enrichment (6-mer frequency, TF over GST control)"
same,binding signal,ELF3,"1.22 fold enrichment (6-mer frequency, TF over GST control)"
same,binding signal,CRX,"1.21 fold enrichment (6-mer frequency, TF over GST control)"
same,binding signal,ETV1,"1.41 fold enrichment (6-mer frequency, TF over GST control)"
same,binding signal,ERF,"1.53 fold enrichment (6-mer frequency, TF over GST control)"
same,binding signal,ETV3L,"1.42 fold enrichment (6-mer frequency, TF over GST control)"
same,binding signal,ETS2,"1.23 fold enrichment (6-mer frequency, TF over GST control)"
same,binding signal,SPDEF,"1.26 fold enrichment (6-mer frequency, TF over GST control)"
same,binding signal,ETV7,"1.27 fold enrichment (6-mer frequency, TF over GST control)"
same,binding signal,ELF5,"1.43 fold enrichment (6-mer frequency, TF over GST control)"
same,binding signal,ETV3,"1.35 fold enrichment (6-mer frequency, TF over GST control)"
same,binding signal,ETV6,"1.2 fold enrichment (6-mer frequency, TF over GST control)"
